The record followed here is the supplement of paper PMC9925115.

The structures appear in SMILES notation. Where a name gives a salt, the structure may show the parent alone.

In this assay the test system is FLX1 + dox-induced PRKAR1A G325D. In words: difference in log2 fold change of viability vs plate median (dox-induced PRKAR1A G325D minus uninduced); higher = compound less effective when PKA is inhibited. Conditions: concentration: not stated (2 or 5 uM); 5 days. The protocol: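 For each plate a log2 fold change vs the plate median was derived, and the values without dox were subtracted from those with dox, averaged over three biological replicates.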
On to `Cc1cc([C@@H](C)Nc2ccccc2C(=O)O)c2nc(N3CCOCC3)cc(=O)n2c1`, for which the “difference in log2 fold change of viability” value (“difference in log2 fold change” below) came out at 0.0369.

Take `CCn1c(-c2nonc2N)nc2c(C#CC(C)(C)O)ncc(OC[C@H]3CCCNC3)c21`: the “difference in log2 fold change” value was determined as 0.00672.

As for `Nc1ncnc2c1c(-c1cnc3[nH]ccc3c1)nn2C1CCCC1`, the “difference in log2 fold change” value worked out at 0.363.

For the compound `CNC(=O)c1cc(Oc2ccc(NC(=O)Nc3ccc(Cl)c(C(F)(F)F)c3)c(F)c2)ccn1` [Regorafenib (BAY 73-4506)], the “difference in log2 fold change” value is -0.347.

Regarding `CC(C)(C)NS(=O)(=O)c1cncc(-c2cc(F)c3nc(N)nn3c2)c1`, the “difference in log2 fold change” value is -0.0394.

As to `CCC(=O)Nc1cccc(Oc2nc(Nc3ccc(N4CCN(C)CC4)cc3OC)ncc2Cl)c1`, the “difference in log2 fold change” value is -0.831.

In the case of `CN1CC[C@H](c2c(O)cc(O)c3c(=O)cc(-c4ccccc4Cl)oc23)[C@H](O)C1` [Flavopiridol (Alvocidib)], the “difference in log2 fold change” value came to 0.251.

On to `O=c1cc(N2CCOCC2)oc2c(-c3ccccc3)cccc12`, for which the “difference in log2 fold change” value was 0.224.

On to `C=CCc1ccc(O)c(-c2ccc(O)c(CC=C)c2)c1` [Honokiol], for which the “difference in log2 fold change” value was -1.37.

Turning to `Cc1nc(Nc2ncc(C(=O)Nc3c(C)cccc3Cl)s2)cc(N2CCN(CCO)CC2)n1` [Dasatinib], the “difference in log2 fold change” value came to 0.18.

As for `O=C(c1ccc(Nc2nccc(-c3cc4ccccc4s3)n2)cc1)N1CCC(N2CCCC2)CC1` [IKK-16 (IKK Inhibitor VII)], the “difference in log2 fold change” value is 0.096.

In the case of `O=S(=O)(c1cccc2cnccc12)N1CCCNCC1` [Fasudil (HA-1077) HCl], the “difference in log2 fold change” value is -0.15.

Turning to `Cc1ccc(NC(=O)c2ccc(CN3CCN(C)CC3)cc2)cc1Nc1nc(-c2cccnc2)cs1` [Masitinib (AB1010)], the “difference in log2 fold change” value is 0.682.

Consider `COCCOc1ccc2c(c1)ncn2-c1ccc2cccc(N3CCC(N)CC3)c2n1`, for which the “difference in log2 fold change” value is -0.262.

On to `O=C1Nc2ccc(I)cc2/C1=C/c1cc(Br)c(O)c(Br)c1`, for which the “difference in log2 fold change” value was 1.35.

Turning to `CC1(C)CNc2cc(NC(=O)c3cccnc3NCc3ccncc3)ccc21` [Motesanib Diphosphate (AMG-706)], the “difference in log2 fold change” value came out at 0.326.

Turning to `Nc1nc(N)c(N=O)c(OCC2CCCCC2)n1`, the “difference in log2 fold change” value was -0.216.

As to `CC(C)(C)c1cc(NC(=O)Nc2ccc(-c3cn4c(n3)sc3cc(OCCN5CCOCC5)ccc34)cc2)no1` [Quizartinib (AC220)], the “difference in log2 fold change” value amounted to 0.254.

In the case of `COc1cc(Nc2c(C#N)cnc3cc(OCCCN4CCN(C)CC4)c(OC)cc23)c(Cl)cc1Cl` [Bosutinib (SKI-606)], the “difference in log2 fold change” value was -0.235.

In the case of `CCOc1ccn(-c2ccc(F)cc2)c(=O)c1C(=O)Nc1ccc(Oc2ccnc(N)c2Cl)c(F)c1`, the “difference in log2 fold change” value is 0.114.

Turning to `COc1ncc(-c2ccc3nccc(-c4ccnnc4)c3c2)cc1NS(=O)(=O)c1ccc(F)cc1F`, the “difference in log2 fold change” value came to 0.179.

As for `Cc1ccc(C(=O)Nc2ccc(CN3CCN(C)CC3)c(C(F)(F)F)c2)cc1C#Cc1cnc2[nH]ncc2c1` [GZD824 Dimesylate], the “difference in log2 fold change” value came to 0.11.

For `CN1CCN(c2cccc(Nc3nc4c(-c5ccc(S(C)(=O)=O)cc5)cccn4n3)c2)CC1`, the “difference in log2 fold change” value is -0.93.

Take `Cn1cnc(N)c2ncnc1-2` [3-Methyladenine (3-MA)]: the “difference in log2 fold change” value came out at 0.548.

`O=C(Nc1ccc(OC(F)(F)F)cc1)c1sccc1NCc1ccnc2ccccc12`: the “difference in log2 fold change” value is 0.386.

For the compound `S=C(NCc1ccc2c(c1)OCO2)N1CCN(c2ncnc3c2oc2ccccc23)CC1` [Amuvatinib (MP-470)], the “difference in log2 fold change” value came out at 0.22.

Turning to `CCCS(=O)(=O)Nc1ccc(F)c(C(=O)c2c[nH]c3ncc(Cl)cc23)c1F`, the “difference in log2 fold change” value was determined as 0.333.

Turning to `CS(=O)(=O)N1CCN(Cc2cc3nc(-c4cccc5[nH]ncc45)nc(N4CCOCC4)c3s2)CC1` [Pictilisib (GDC-0941)], the “difference in log2 fold change” value was -0.0931.

With `CCS(=O)(=O)Nc1ccc2c(c1)/C(=C(/Nc1ccc(CN3CCCCC3)cc1)c1ccccc1)C(=O)N2` [Hesperadin], the “difference in log2 fold change” value was -0.105.

Regarding `COc1cc(N2CCC(N)CC2)ccc1Nc1ncc(Cl)c(-c2c[nH]c3ccccc23)n1`, the “difference in log2 fold change” value is 0.0117.

Take `CCOC(=O)c1cnc2ccc(-c3cncc(NS(=O)(=O)c4ccccc4)c3)cn12`: the “difference in log2 fold change” value is 0.663.

As to `Cn1ncc(Cl)c1-c1cc(C(=O)N[C@H](CN)Cc2ccc(F)c(F)c2)oc1Cl`, the “difference in log2 fold change” value is -0.0579.

On to `Oc1ccc(Nc2nc(-c3ccc(Cl)cc3)cs2)cc1`, for which the “difference in log2 fold change” value is -0.56.

Take `COc1ccc(S(=O)(=O)N(C(C)=O)c2ccccc2/C=C/c2cc[n+]([O-])cc2)cc1`: the “difference in log2 fold change” value is 0.0942.

Take `C[C@@]1(C(=O)Nc2ccc(F)nc2)CCCN1c1nc(Nc2cc(C3CC3)n[nH]2)c2cccn2n1`: the “difference in log2 fold change” value was -1.23.

For the compound `CO[C@@H](C(=O)N1Cc2[nH]nc(NC(=O)c3ccc(N4CCN(C)CC4)cc3)c2C1)c1ccccc1`, the “difference in log2 fold change” value came to 0.428.

With `CC[C@H](Nc1ncnc2[nH]cnc12)c1nc2cccc(F)c2c(=O)n1-c1ccccc1` [Idelalisib (CAL-101, GS-1101)], the “difference in log2 fold change” value came to 0.00653.

For `COc1cc2c(c(OC)c1OC)-c1c(cc3c(c1OC)OCO3)CC(C)C(C)C2` (stereo not given) [Schisandrin B (Sch B)], the “difference in log2 fold change” value was 0.277.

For the compound `Cn1cc(/C=C2\C(=O)Nc3cccnc32)c2ccccc21`, the “difference in log2 fold change” value was 0.00477.

In the case of `N#CC(=C(/N)Sc1ccccc1N)/C(C#N)=C(\N)Sc1ccccc1N`, the “difference in log2 fold change” value came to 0.518.
